Data as given in PubChem BioAssay (NCATS).
“And” between values parts separate entries of the source, which are not always exact repeats. Equal values may be shown once. Records with an inconclusive call do not appear. The source made the active and inactive calls. The call rests on the fitted dose curve; in most records, active means well fitted curve in the direction sought with a large enough effect; inconclusive means small, poorly fitted or top-dose-only effect, or another doubt; inactive means no such curve, though single readings can be large; an effect the other way counts as inactive or inconclusive.

Tests used:
KB-3-1 = test: Cytotoxic Profiling of Annotated Libraries Using Quantitative High-Throughput Screening (AID 1296008); conditions: Five cell lines viability, CellTiter-Glo ATP luminescence, 48-72 h; max response: active compounds read low; further: nearly all actives have a fitted effect of over 60% in size
In short: (§1)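 Cytotoxicity was measured as CellTiter-Glo ATP luminescence, read after 10 min at room temperature. Compound treatment of the cells lasted 48 or 72 hr at 37 degrees Celsius in a qHTS format.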

NIH3T3 = test: as above; conditions: Five cell lines viability, CellTiter-Glo ATP luminescence, 48-72 h; max response: active compounds read low
In short: as §1

MCC-13 = test: qHTS assay to identify novel small-molecules to repurpose for Merkel cell carcinoma treatment (AID 1296009); conditions: MCC and control cell lines, CellTiter-Glo viability, 72 h; series mostly up to 46 µM; further: nearly all actives have a fitted effect of over 60% in size
In short: (§2)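 72 hr, 37 degree celsius; NPC 8-pt / MIPE 11-pt dose response; compound pinned in DMSO; CellTiter-Glo, 10 min RT, luminescence; normalized to no-cell and DMSO controls.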

MCC-26 = test: as above; conditions: MCC and control cell lines, CellTiter-Glo viability, 72 h; series mostly up to 46 µM
In short: as §2

MKL-1 = test: as above; conditions: MCC and control cell lines, CellTiter-Glo viability, 72 h; series mostly up to 46 µM
In short: as §2

MKL-2 = test: as above; conditions: MCC and control cell lines, CellTiter-Glo viability, 72 h; series mostly up to 46 µM
In short: as §2

UISO = test: as above; conditions: MCC and control cell lines, CellTiter-Glo viability, 72 h; series mostly up to 46 µM
In short: as §2

WaGa = test: as above; conditions: MCC and control cell lines, CellTiter-Glo viability, 72 h; series mostly up to 46 µM
In short: as §2

C33A = test: Primary qHTS to identify gynecologic anti-cancer compounds using libraries of approved drugs and bioactive compounds (AID 1345084); conditions: Gynecologic cancer cell panel viability, ATPlite luminescence, 48 h; series mostly up to 57.5 µM; further: nearly all actives have a fitted effect of over 55% in size
In short: (§3)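 Cells, 1,000 per well, were allowed to settle for 16 h at 37 C before compound addition. Five concentrations were tested for 48 h, and viability was read by ATPlite luminescence after 15 min at room temperature.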

CAOV3 = test: as above; conditions: Gynecologic cancer cell panel viability, ATPlite luminescence, 48 h; series mostly up to 57.5 µM
In short: as §3

CASKI = test: as above; conditions: Gynecologic cancer cell panel viability, ATPlite luminescence, 48 h; series mostly up to 57.5 µM
In short: as §3

Es-2 = test: as above; conditions: Gynecologic cancer cell panel viability, ATPlite luminescence, 48 h; series mostly up to 57.5 µM
In short: as §3

HeLa = test: as above; conditions: Gynecologic cancer cell panel viability, ATPlite luminescence, 48 h; series mostly up to 57.5 µM
In short: as §3

Hek293T = test: as above; conditions: Gynecologic cancer cell panel viability, ATPlite luminescence, 48 h, control line for the selectivity index; series mostly up to 57.5 µM
In short: as §3

JEG-3 = test: as above; conditions: Gynecologic cancer cell panel viability, ATPlite luminescence, 48 h; series mostly up to 57.5 µM
In short: as §3

OV90 = test: as above; conditions: Gynecologic cancer cell panel viability, ATPlite luminescence, 48 h; series mostly up to 57.5 µM
In short: as §3

PA-1 = test: as above; conditions: Gynecologic cancer cell panel viability, ATPlite luminescence, 48 h; series mostly up to 57.5 µM
In short: as §3
On the % scale 0 is the no-effect control and ±100 the full control effect.

COC(=O)C(c1ccccc1Cl)N1CCc2sccc2C1 (stereo not given)
inactive: max response (KB-3-1) -8.1% | max response (NIH3T3) -4.69% | Potency (MCC-13) | Potency (MCC-26) | Potency (MKL-1) | Potency (MKL-2) | Potency (UISO) | Potency (WaGa) | Potency (C33A) | Potency (CAOV3) | Potency (CASKI) | Potency (Es-2) | Potency (HeLa) | Potency (Hek293T) | Potency (JEG-3) | Potency (OV90) | Potency (PA-1)

C=C[C@H]1CN2CC[C@H]1C[C@@H]2[C@@H](O)c1ccnc2ccc(OC)cc12
inactive: max response (KB-3-1) -6.93% | max response (NIH3T3) 1.59% | Potency (MCC-13) | Potency (MCC-26) | Potency (MKL-1) | Potency (MKL-2) | Potency (UISO) | Potency (WaGa) | Potency (C33A) | Potency (CAOV3) | Potency (CASKI) | Potency (Es-2) | Potency (HeLa) | Potency (Hek293T) | Potency (JEG-3) | Potency (OV90) | Potency (PA-1)

CN(Cc1ccc(C(C)(C)C)cc1)Cc1cccc2ccccc12
inactive: max response (KB-3-1) -4.26% and -7.03% | max response (NIH3T3) -14% | Potency (MCC-13) | Potency (MCC-26) | Potency (MKL-1) | Potency (MKL-2) | Potency (UISO) | Potency (WaGa) | Potency (C33A) | Potency (CAOV3) | Potency (CASKI) | Potency (Es-2) | Potency (HeLa) | Potency (Hek293T) | Potency (JEG-3) | Potency (OV90) | Potency (PA-1)

CCCCCCCCCCCCCC(=O)OC(C)C
inactive: max response (KB-3-1) -19% | max response (NIH3T3) 2.35% | Potency (MCC-13) | Potency (MCC-26) | Potency (MKL-1) | Potency (MKL-2) | Potency (UISO) | Potency (WaGa) | Potency (C33A) | Potency (CAOV3) | Potency (CASKI) | Potency (Es-2) | Potency (HeLa) | Potency (Hek293T) | Potency (JEG-3) | Potency (OV90) | Potency (PA-1)

C=CCN1CCc2nc(N)sc2CC1
inactive: max response (KB-3-1) 3.04% | max response (NIH3T3) 2.55% | Potency (MCC-13) | Potency (MCC-26) | Potency (MKL-1) | Potency (MKL-2) | Potency (UISO) | Potency (WaGa) | Potency (C33A) | Potency (CAOV3) | Potency (CASKI) | Potency (Es-2) | Potency (HeLa) | Potency (Hek293T) | Potency (JEG-3) | Potency (OV90) | Potency (PA-1)

COc1cc(NS(=O)(=O)c2ccc(N)cc2)ncn1
inactive: max response (KB-3-1) -8.34% | max response (NIH3T3) -12.1% | Potency (MCC-13) | Potency (MCC-26) | Potency (MKL-1) | Potency (MKL-2) | Potency (UISO) | Potency (WaGa) | Potency (C33A) | Potency (CAOV3) | Potency (CASKI) | Potency (Es-2) | Potency (HeLa) | Potency (Hek293T) | Potency (JEG-3) | Potency (OV90) | Potency (PA-1)

CCCc1ncc(C[n+]2ccccc2C)c(N)n1
inactive: max response (KB-3-1) 2.61% | max response (NIH3T3) 2.55% | Potency (MCC-13) | Potency (MCC-26) | Potency (MKL-1) | Potency (MKL-2) | Potency (UISO) | Potency (WaGa) | Potency (C33A) | Potency (CAOV3) | Potency (CASKI) | Potency (Es-2) | Potency (HeLa) | Potency (Hek293T) | Potency (JEG-3) | Potency (OV90) | Potency (PA-1)

O=C(Nc1cccc(C2=NCCN2)c1)Nc1cccc(C2=NCCN2)c1
inactive: max response (KB-3-1) -7.99% | max response (NIH3T3) 1.41% | Potency (MCC-13) | Potency (MCC-26) | Potency (MKL-1) | Potency (MKL-2) | Potency (UISO) | Potency (WaGa) | Potency (C33A) | Potency (CAOV3) | Potency (CASKI) | Potency (Es-2) | Potency (HeLa) | Potency (Hek293T) | Potency (JEG-3) | Potency (OV90) | Potency (PA-1)

CC(=O)O[C@H]1C[C@@H]2CC[C@@H]3[C@H](CC[C@@]4(C)[C@H]3C[C@H]([N+]3(C)CCCCC3)[C@@H]4OC(C)=O)[C@@]2(C)C[C@@H]1N1CCCCC1
inactive: max response (KB-3-1) -0.262% | max response (NIH3T3) 3.84% | Potency (MCC-13) | Potency (MCC-26) | Potency (MKL-1) | Potency (MKL-2) | Potency (UISO) | Potency (WaGa) | Potency (C33A) | Potency (CAOV3) | Potency (CASKI) | Potency (Es-2) | Potency (HeLa) | Potency (Hek293T) | Potency (JEG-3) | Potency (OV90) | Potency (PA-1)

O=C(O)C1(C(=O)O)CCC1.[NH2-].[NH2-].[Pt+2]
inactive: max response (KB-3-1) 13% | max response (NIH3T3) -2.25% | Potency (MCC-13) | Potency (MCC-26) | Potency (MKL-1) | Potency (MKL-2) | Potency (UISO) | Potency (WaGa) | Potency (C33A) | Potency (CAOV3) | Potency (CASKI) | Potency (Es-2) | Potency (HeLa) | Potency (Hek293T) | Potency (JEG-3) | Potency (OV90) | Potency (PA-1)

Cn1c(=O)c2[nH]c(Br)nc2n(C)c1=O
inactive: max response (KB-3-1) -9.6% | max response (NIH3T3) -3.31% | Potency (MCC-13) | Potency (MCC-26) | Potency (MKL-1) | Potency (MKL-2) | Potency (UISO) | Potency (WaGa) | Potency (C33A) | Potency (CASKI) | Potency (Es-2) | Potency (HeLa) | Potency (Hek293T) | Potency (JEG-3) | Potency (OV90) | Potency (PA-1)

CC1=C(C(=O)O)N2C(=O)[C@@H](NC(=O)[C@H](N)c3ccccc3)[C@H]2SC1
inactive: max response (KB-3-1) 11.5% | max response (NIH3T3) 1.34% | Potency (MCC-13) | Potency (MCC-26) | Potency (MKL-1) | Potency (MKL-2) | Potency (UISO) | Potency (WaGa) | Potency (C33A) | Potency (CASKI) | Potency (Es-2) | Potency (HeLa) | Potency (Hek293T) | Potency (JEG-3) | Potency (OV90) | Potency (PA-1)

CN1CCN(c2cc3c(cc2F)c(=O)c(C(=O)O)cn3-c2ccc(F)cc2)CC1
inactive: max response (KB-3-1) -5.32% | max response (NIH3T3) -2.14% | Potency (MCC-13) | Potency (MCC-26) | Potency (MKL-1) | Potency (MKL-2) | Potency (UISO) | Potency (WaGa) | Potency (C33A) | Potency (CAOV3) | Potency (CASKI) | Potency (Es-2) | Potency (HeLa) | Potency (Hek293T) | Potency (JEG-3) | Potency (OV90) | Potency (PA-1)

CC(C)Cn1cnc2c1c(=O)n(C)c(=O)n2C
inactive: max response (KB-3-1) -13.7% | max response (NIH3T3) 1.58% | Potency (MCC-13) | Potency (MCC-26) | Potency (MKL-1) | Potency (MKL-2) | Potency (UISO) | Potency (WaGa) | Potency (C33A) | Potency (CAOV3) | Potency (CASKI) | Potency (Es-2) | Potency (Hek293T) | Potency (JEG-3) | Potency (OV90) | Potency (PA-1)
